Assay results taken from publication PMC11006913.

Legend:
Assay in all cases: PBM; 200 nM protein, PBS
Details in all cases: dsDNA, one strand shown
HESX1 [1] = biological target: HESX1 (Homo sapiens, UniProt Q9UBX0 95-180, R165K)
SHOX [2] = biological target: SHOX (Homo sapiens, UniProt O15266 103-189)
ALX4 = ALX4 (Homo sapiens, UniProt Q9H161 200-286, Q225E)
HESX1 [3] = biological target: HESX1 (Homo sapiens, UniProt Q9UBX0 95-180)
MSX2 = MSX2 (Homo sapiens, UniProt P35548 130-214, R199I)
ALX1 [4] = biological target: ALX1 (Homo sapiens, UniProt Q15699 118-204, L144V)
Chain of ALX1 (Homo sapiens, UniProt Q15699 118-204, L144V) (Q15699 118-204 L144V): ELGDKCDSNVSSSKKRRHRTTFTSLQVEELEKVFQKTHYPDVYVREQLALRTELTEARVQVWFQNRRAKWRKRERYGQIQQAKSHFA

ALX3 [5] = biological target: ALX3 (Homo sapiens, UniProt O95076 139-225, N203Q)
Chain of ALX3 (Homo sapiens, UniProt O95076 139-225, N203Q) (O95076 139-225 N203Q): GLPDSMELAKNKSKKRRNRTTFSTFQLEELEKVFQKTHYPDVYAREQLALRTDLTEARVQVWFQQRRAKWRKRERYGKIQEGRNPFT

SHOX [6] = biological target: SHOX (Homo sapiens, UniProt O15266 103-189, R173C)
Chain of SHOX (Homo sapiens, UniProt O15266 103-189, R173C) (O15266 103-189 R173C): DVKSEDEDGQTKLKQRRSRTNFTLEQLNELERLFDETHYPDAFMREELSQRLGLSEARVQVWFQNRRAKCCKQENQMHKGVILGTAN

ALX1 [7] = biological target: ALX1 (Homo sapiens, UniProt Q15699 118-204, L144R)
Chain of ALX1 (Homo sapiens, UniProt Q15699 118-204, L144R) (Q15699 118-204 L144R): as the sequence (Q15699 118-204 L144V) above, with V27R counted along it

ALX3 [8] = biological target: ALX3 (Homo sapiens, UniProt O95076 139-225)
Chain of ALX3 (Homo sapiens, UniProt O95076 139-225) (O95076 139-225): as the sequence (O95076 139-225 N203Q) above, with Q65N counted along it

PROP1 [9] = biological target: PROP1 (Homo sapiens, UniProt O75360 56-141)
Chain of PROP1 (Homo sapiens, UniProt O75360 56-141) (O75360 56-141): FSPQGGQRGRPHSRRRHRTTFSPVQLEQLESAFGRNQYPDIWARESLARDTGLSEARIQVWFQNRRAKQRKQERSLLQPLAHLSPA

HESX1 [10] = biological target: HESX1 (Homo sapiens, UniProt Q9UBX0 95-180, R109Q)
Chain of HESX1 (Homo sapiens, UniProt Q9UBX0 95-180, R109Q) (Q9UBX0 95-180 R109Q): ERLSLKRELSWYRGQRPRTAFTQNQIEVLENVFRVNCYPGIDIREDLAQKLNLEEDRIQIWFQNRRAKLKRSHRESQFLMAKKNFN

PROP1 [11] = biological target: PROP1 (Homo sapiens, UniProt O75360 56-141, R99H)
Chain of PROP1 (Homo sapiens, UniProt O75360 56-141, R99H) (O75360 56-141 R99H): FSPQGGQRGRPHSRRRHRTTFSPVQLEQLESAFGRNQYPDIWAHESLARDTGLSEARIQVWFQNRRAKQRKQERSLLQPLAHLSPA

ALX3 [12] = biological target: ALX3 (Homo sapiens, UniProt O95076 139-225, L168Q)
Chain of ALX3 (Homo sapiens, UniProt O95076 139-225, L168Q) (O95076 139-225 L168Q): as the sequence (O95076 139-225 N203Q) above, with L30Q, Q65N counted along it

HESX1 [13] = biological target: HESX1 (Homo sapiens, UniProt Q9UBX0 95-180, P111T)
Chain of HESX1 (Homo sapiens, UniProt Q9UBX0 95-180, P111T) (Q9UBX0 95-180 P111T): as the sequence (Q9UBX0 95-180 R109Q) above, with Q15R, P17T counted along it

ALX3 [14] = biological target: ALX3 (Homo sapiens, UniProt O95076 139-225, L168V)
Chain of ALX3 (Homo sapiens, UniProt O95076 139-225, L168V) (O95076 139-225 L168V): as the sequence (O95076 139-225 N203Q) above, with L30V, Q65N counted along it

PROP1 [15] = biological target: PROP1 (Homo sapiens, UniProt O75360 56-141, F88S)
Chain of PROP1 (Homo sapiens, UniProt O75360 56-141, F88S) (O75360 56-141 F88S): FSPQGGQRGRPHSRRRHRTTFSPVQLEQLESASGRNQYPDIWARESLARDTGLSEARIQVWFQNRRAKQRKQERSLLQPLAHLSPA

HESX1 [16] = biological target: HESX1 (Homo sapiens, UniProt Q9UBX0 95-180, F115L)
Chain of HESX1 (Homo sapiens, UniProt Q9UBX0 95-180, F115L) (Q9UBX0 95-180 F115L): as the sequence (Q9UBX0 95-180 R109Q) above, with Q15R, F21L counted along it

ALX1 [17] = biological target: ALX1 (Homo sapiens, UniProt Q15699 118-204)
Chain of ALX1 (Homo sapiens, UniProt Q15699 118-204) (Q15699 118-204): as the sequence (Q15699 118-204 L144V) above, with V27L counted along it

ALX3 [18] = biological target: ALX3 (Homo sapiens, UniProt O95076 139-225, N203S)
Chain of ALX3 (Homo sapiens, UniProt O95076 139-225, N203S) (O95076 139-225 N203S): as the sequence (O95076 139-225 N203Q) above, with Q65S counted along it

Chain of SHOX (Homo sapiens, UniProt O15266 103-189) (O15266 103-189): as the sequence (O15266 103-189 R173C) above, with C71R counted along it
Chain of ALX4 (Q9H161 200-286 Q225E): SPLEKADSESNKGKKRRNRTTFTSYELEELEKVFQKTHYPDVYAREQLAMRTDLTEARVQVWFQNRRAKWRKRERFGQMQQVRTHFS
Chain of HESX1 (Homo sapiens, UniProt Q9UBX0 95-180) (Q9UBX0 95-180): as the sequence (Q9UBX0 95-180 R109Q) above, with Q15R counted along it
Chain of HESX1 (Homo sapiens, UniProt Q9UBX0 95-180, R165K) (Q9UBX0 95-180 R165K): as the sequence (Q9UBX0 95-180 R109Q) above, with Q15R, R71K counted along it
Chain of MSX2 (P35548 130-214 R199I): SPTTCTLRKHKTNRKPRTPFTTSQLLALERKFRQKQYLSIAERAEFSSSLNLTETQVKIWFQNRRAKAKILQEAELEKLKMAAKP

## CCAATTAA
HESX1 [1]
  binding signal: 13.6 upbm affinity estimate (log intensity, higher = more binding, comparable within an allelic series)
SHOX [2]
  binding signal: 12.7 upbm affinity estimate (log intensity, higher = more binding, comparable within an allelic series)
ALX4
  binding signal: 14.1 upbm affinity estimate (log intensity, higher = more binding, comparable within an allelic series)
HESX1 [3]
  binding signal: 13.5 upbm affinity estimate (log intensity, higher = more binding, comparable within an allelic series)
MSX2
  binding signal: 13.3 upbm affinity estimate (log intensity, higher = more binding, comparable within an allelic series)
ALX1 [4]
  binding signal: 12.2 upbm affinity estimate (log intensity, higher = more binding, comparable within an allelic series)
ALX3 [5]
  binding signal: 8.51 upbm affinity estimate (log intensity, higher = more binding, comparable within an allelic series)
SHOX [6]
  binding signal: 10.3 upbm affinity estimate (log intensity, higher = more binding, comparable within an allelic series)
ALX1 [7]
  binding signal: 11.9 upbm affinity estimate (log intensity, higher = more binding, comparable within an allelic series)
ALX3 [8]
  binding signal: 12.9 upbm affinity estimate (log intensity, higher = more binding, comparable within an allelic series)
PROP1 [9]
  binding signal: 12 upbm affinity estimate (log intensity, higher = more binding, comparable within an allelic series)
HESX1 [10]
  binding signal: 10.8 upbm affinity estimate (log intensity, higher = more binding, comparable within an allelic series)
PROP1 [11]
  binding signal: 12.2 upbm affinity estimate (log intensity, higher = more binding, comparable within an allelic series)
ALX3 [12]
  binding signal: 11.2 upbm affinity estimate (log intensity, higher = more binding, comparable within an allelic series)
HESX1 [13]
  binding signal: 12.2 upbm affinity estimate (log intensity, higher = more binding, comparable within an allelic series)
ALX3 [14]
  binding signal: 10.8 upbm affinity estimate (log intensity, higher = more binding, comparable within an allelic series)
PROP1 [15]
  binding signal: 7.84 upbm affinity estimate (log intensity, higher = more binding, comparable within an allelic series)
HESX1 [16]
  binding signal: 8.43 upbm affinity estimate (log intensity, higher = more binding, comparable within an allelic series)
ALX1 [17]
  binding signal: 12.8 upbm affinity estimate (log intensity, higher = more binding, comparable within an allelic series)
ALX3 [18]
  binding signal: 8.7 upbm affinity estimate (log intensity, higher = more binding, comparable within an allelic series)

## CCTAATTA
HESX1 [1]
  binding signal: 13.4 upbm affinity estimate (log intensity, higher = more binding, comparable within an allelic series)
SHOX [2]
  binding signal: 13 upbm affinity estimate (log intensity, higher = more binding, comparable within an allelic series)
ALX4
  binding signal: 14.1 upbm affinity estimate (log intensity, higher = more binding, comparable within an allelic series)
HESX1 [3]
  binding signal: 13.3 upbm affinity estimate (log intensity, higher = more binding, comparable within an allelic series)
MSX2
  binding signal: 13.2 upbm affinity estimate (log intensity, higher = more binding, comparable within an allelic series)
ALX1 [4]
  binding signal: 12.2 upbm affinity estimate (log intensity, higher = more binding, comparable within an allelic series)
ALX3 [5]
  binding signal: 8.45 upbm affinity estimate (log intensity, higher = more binding, comparable within an allelic series)
SHOX [6]
  binding signal: 10.4 upbm affinity estimate (log intensity, higher = more binding, comparable within an allelic series)
ALX1 [7]
  binding signal: 11.8 upbm affinity estimate (log intensity, higher = more binding, comparable within an allelic series)
ALX3 [8]
  binding signal: 12.9 upbm affinity estimate (log intensity, higher = more binding, comparable within an allelic series)
PROP1 [9]
  binding signal: 12.1 upbm affinity estimate (log intensity, higher = more binding, comparable within an allelic series)
HESX1 [10]
  binding signal: 9.96 upbm affinity estimate (log intensity, higher = more binding, comparable within an allelic series)
PROP1 [11]
  binding signal: 12.2 upbm affinity estimate (log intensity, higher = more binding, comparable within an allelic series)
ALX3 [12]
  binding signal: 11.2 upbm affinity estimate (log intensity, higher = more binding, comparable within an allelic series)
HESX1 [13]
  binding signal: 12 upbm affinity estimate (log intensity, higher = more binding, comparable within an allelic series)
ALX3 [14]
  binding signal: 10.8 upbm affinity estimate (log intensity, higher = more binding, comparable within an allelic series)
PROP1 [15]
  binding signal: 7.86 upbm affinity estimate (log intensity, higher = more binding, comparable within an allelic series)
HESX1 [16]
  binding signal: 8.21 upbm affinity estimate (log intensity, higher = more binding, comparable within an allelic series)
ALX1 [17]
  binding signal: 12.9 upbm affinity estimate (log intensity, higher = more binding, comparable within an allelic series)
ALX3 [18]
  binding signal: 8.58 upbm affinity estimate (log intensity, higher = more binding, comparable within an allelic series)
